Compound activity: PubChem BioAssay, The Scripps Research Institute Molecular Screening Center
IEC-6 tox-1 – kills IEC-6 intestinal cells in KLF5 counter-screen. IEC-6 cytotoxicity, luminescence viability. inhibition, % at 5 µM. actives 0.78% (n = 290,000);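 also: 0% = plate median of test compound wells and 100% = cytotoxic reference compound wells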
GPR7 antag – antagonists of human GPR7 (neuropeptides B/W receptor 1); inhibition, % at 4.4 µM; GPR7-expressing cells, fluorescence antagonist assay; AID 1861; actives 1.1% (n = 290,000); in the data active = inhibition above about 16%, passing the limit was not always enough;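 also: cells stimulated with the agonist NPW; 0% = agonist with vehicle and 100% = vehicle without agonist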
Target sequence (P48145 whole entry, looked up): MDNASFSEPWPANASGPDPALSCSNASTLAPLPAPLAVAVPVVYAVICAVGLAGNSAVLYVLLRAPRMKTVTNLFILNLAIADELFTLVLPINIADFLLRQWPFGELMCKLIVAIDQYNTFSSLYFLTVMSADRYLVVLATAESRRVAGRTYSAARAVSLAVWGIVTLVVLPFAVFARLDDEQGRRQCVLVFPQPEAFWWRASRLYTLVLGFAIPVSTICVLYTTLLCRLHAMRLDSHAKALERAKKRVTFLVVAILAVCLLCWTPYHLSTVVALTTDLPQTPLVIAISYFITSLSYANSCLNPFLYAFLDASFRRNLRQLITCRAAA
KLF5 inh – kruppel-like factor 5 inhibition. DLD-1 KLF5 promoter-luciferase reporter, luminescence. inhibition, % at 5 µM. actives 0.23% (n = 290,000);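 active = inhibition above a per-plate limit of that plate's mean compound inhibition plus 3 SD, cut at about 60% in these data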;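 also: 0% = DMSO wells and 100% = LY294002 at 200 µM; higher means less KLF5 promoter-driven luciferase light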
FID counter – fluorescent intercalator displacement, NS3 helicase counter-screen. DNA fluorescent intercalator displacement, fluorescence. inhibition, % at 7.9 µM. actives 0.17% (n = 290,000); in the data active = inhibition above about 37%;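 also: 0% = vehicle and 100% = reference compound; higher means more ethidium bromide displaced from hairpin DNA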
BaF3 tox – counter-screen for JAK2V617F inhibitors: parental Ba/F3 viability inhibitors | CellTiter-Glo ATP luminescence | inhibition, % at 5.6 µM | actives 1.1% (n = 220,000);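 active = inhibition above a per-campaign cutoff, the mean inhibition of all tested compounds plus 3 SD, cut at about 27% in these data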;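 also: 0% = DMSO wells and 100% = JAK Inhibitor I control wells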
Ba/F3 V617F tox – loss of viability in JAK2V617F-driven Ba/F3 cells | inhibition, % at 5.6 µM | Ba/F3 EpoR-JAK2V617F viability, ATP luminescence | actives 1.1% (n = 220,000);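 active = inhibition above the campaign mean plus 3 SD over all tested compounds, cut at about 24% in these data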;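 also: cytokine-independent growth of Ba/F3 cells driven by EpoR plus mutant JAK2; 0% = DMSO-treated cells and 100% = JAK inhibitor I control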
KLF5 confirm – confirmation of KLF5 inhibitors; AID 1834; inhibition, % at 4 µM; shares compounds with KLF5 inh; actives 79% (n = 610); DLD-1 KLF5 promoter firefly luciferase reporter, luminescence;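 active = inhibition above a set limit taken from the earlier primary screen, cut at about 63% in these data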;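 also: 0% = DMSO wells and 100% = LY294002 at 200 µM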
IEC-6 tox-2 – rat IEC-6 cytotoxicity, KLF5 inhibitor counter-screen | inhibition, % at 4 µM | IEC-6 rat intestinal cells, viability luminescence | shares compounds with KLF5 inh | actives 56% (n = 610) | AID 1905; in the data active = inhibition above about 23%;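 also: cells exposed to compounds for 48 hours before viability read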
IEC-6 tox confirm – IEC-6 cytotoxicity, confirmation assay | IEC-6 rat intestinal epithelial viability, luminescence | actives 63% (n = 1,900) | shares compounds with IEC-6 tox-1 | inhibition, % at 5 µM;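 also: 0% = vehicle and 100% = reference cytotoxic drug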
* hit, by the source's call; . = no result given. Rows were chosen to be rich in hits. Some 2.6% of all compounds tested hit in one or more screens of this group. Rule as the data show it, unless noted: active = inhibition above about 22%; inactive = the rest.

SMILES	IEC-6 tox-1	GPR7 antag	KLF5 inh	FID counter	BaF3 tox	Ba/F3 V617F tox	KLF5 confirm	IEC-6 tox-2	IEC-6 tox confirm
COc1ccc(OC)c(Nc2cc(-c3ccccc3)nc(N)n2)c1	89*	1	65*	-4	76*	83*	71*	58*	57*
CCOC(=O)c1[nH]c(C)c(C(=O)Nc2cc(Cl)ccc2C)c1C	82*	12	72*	-9	73*	74*	68*	61*	63*
COc1ccc(N2CC(C(=O)N3CCN(C)CC3)CC2=O)cc1 (configuration not stated)	2	-16	-12	-8	.	.	.	.	.
C/C(=N\NC(=O)c1c(C)nc2ccccn12)c1ccc(O)cc1O	28*	12	69*	-9	.	.	84*	39*	36*
CCOC(=O)N1CCC(N2C(=O)c3ccccc3C2Nc2ccccc2)CC1 (configuration not stated)	2	-4	-21	-31	10	0	.	.	.
COC(=O)c1[nH]c2c(c1C(=O)OC)CCc1ccccc1-2	-18	-5	-32	-15	.	.	.	.	.
COC(=O)CCC/C=C1/SCC(NC(=O)c2ccccc2)/C1=N/O (configuration not stated)	-3	-1	7	-21	7	0	.	.	.
O=C(Nc1nc2cc3c(cc2s1)OCCO3)c1ccco1	23*	-9	86*	-3	.	.	81*	15	10
O=C(CSc1n[nH]c(-c2ccccn2)n1)Nc1ccc(Cl)cc1	44*	13	73*	-12	.	.	63*	18	29*
CC(C)(C)c1cc(CCC(=O)N2CCC2)cc(C(C)(C)C)c1O	-1	7	-17	-28	.	.	.	.	.
Cc1ccc(C(=O)N/N=C/c2cc(Br)ccc2O)cn1	84*	-8	83*	-12	.	.	87*	9	13
CCN1C=CC(=C2C(=O)c3ccccc3C2=O)C=C1	12	7	87*	10	14	6	96*	9	.
CCCCC(=O)NC(c1ccc(N(C)C)cc1)c1ccc2cccnc2c1O (configuration not stated)	62*	-18	85*	-29	.	.	88*	64*	86*
COc1ccc(/C=N/NC(=O)COc2ccccc2-c2ccccc2)cc1	79*	3	65*	-12	76*	76*	77*	54*	56*
Cc1cc(/C=N/Nc2ncnc(N)c2[N+](=O)[O-])c(C)n1-c1ccccc1	7	-9	67*	-6	3	2	97*	4	.
CCN(CC)S(=O)(=O)c1ccc(N2CCCC2)c(NC(=O)c2c(-c3ccccc3)noc2C)c1	-11	3	-2	-35	.	.	.	.	.
O=C(NC(Nc1nc2ccc([N+](=O)[O-])cc2s1)(C(F)(F)F)C(F)(F)F)c1ccccc1Cl	76*	43*	77*	-2	81*	100*	87*	90*	97*
CC(C)c1ccc(NC(=O)NCc2ccc3c(c2)OCO3)cc1	-1	1	-29	-12	.	.	.	.	.
COc1ccc(CNc2ccc(-c3ccc(OC)cc3)nn2)cc1	9	3	-23	-10	0	3	.	.	.
CCC1=Nc2cc(C(=O)NCc3ccco3)ccc2Sc2ccc(C)cc21	81*	12	75*	-42	84*	86*	88*	67*	65*
CN1CCN(S(=O)(=O)c2ccc(NC(=O)c3ccc(Br)o3)cc2)CC1	5	12	26	4	2	2	.	.	.
CNc1ccccc1C(C)(C)c1cc(-c2cccc([N+](=O)[O-])c2)no1	4	12	31	0	14	7	.	.	.
COC(=O)Nc1nc(-c2ccccc2)c(C(=O)c2ccc(Cl)cc2)s1	56*	-11	62*	-2	6	0	85*	67*	58*
COc1cccc(C2C3=C(Nc4[nH]n(-c5ccccc5)c(=O)c42)c2ccccc2C3=O)c1 (configuration not stated)	2	1	-16	-23	5	-1	.	.	.
Cc1cc(NCc2ccccc2)nc(N2CCOCC2)n1	0	2	-13	8	6	0	.	.	.
SMILES	IEC-6 tox-1	GPR7 antag	KLF5 inh	FID counter	BaF3 tox	Ba/F3 V617F tox	KLF5 confirm	IEC-6 tox-2	IEC-6 tox confirm
CC1CCN(Cc2c(C(=O)N/N=C/c3cc(Br)ccc3O)nnn2-c2nonc2N)CC1	57*	7	70*	-14	.	.	84*	42*	62*
O=C(Cc1ccc(N2CCNC2=O)cc1)N1CCCC(Nc2ccc(F)c(F)c2)C1 (configuration not stated)	48*	-1	67*	-27	.	.	69*	62*	35*
CCCCCCCCCCn1ccc(=N)cc1	66*	23*	86*	18	100*	99*	70*	62*	72*
CC1CC1c1ccc(/C=C(\C#N)C(=O)Nc2cccc(Cl)c2Cl)o1 (configuration not stated)	3	-8	-27	0	8	3	.	.	.
CC1=CC(C)(C)N(C(=O)CSc2nnc(N)s2)c2c(C)cc(C)cc21	2	7	3	-25	8	2	.	.	.
Cc1c(Cl)cccc1NC(=O)CCN1C(=O)C2CC=CCC2C1=O (configuration not stated)	-5	-16	-5	-11	.	.	.	.	.
O=C(NCc1ccco1)Nc1ccc(Br)cc1Cl	-2	3	-69	2	3	-1	.	.	.
CCOc1ncccc1C(=O)Nc1ccc2c(C)cc(=O)oc2c1	5	-12	-3	-5	-2	-3	.	.	.
COc1ccc(S(=O)(=O)/N=C2\C=C(Nc3ccc(O)cc3)C(=O)c3ccccc32)cc1	101*	-28	104*	1	.	.	114*	102*	100*
CC(OC(=O)c1cccnc1)C(=O)NCc1ccc2c(c1)OCO2 (configuration not stated)	-1	-9	-1	-9	9	3	.	.	.
O=C(COC(=O)c1ccc(Cl)c([N+](=O)[O-])c1)NC1CCCC1	-3	-5	-43	1	.	.	.	.	.
Cn1c(SCC(=O)Nc2ccccc2F)nc2c(c1=O)SCC2	1	0	-7	-6	.	.	.	.	.
CC(C)=CCN1CCN(Cc2cccc3c2OCO3)CC1CCO (configuration not stated)	0	-9	10	1	2	2	.	.	.
CC(C)C(=O)NC(c1ccco1)c1ccc2cccnc2c1O (configuration not stated)	13	-15	67*	-16	60*	51*	96*	40*	.
